Compound activity from PubChem.
Compounds with a hit are over-represented: about 2.4% of the library has one in this group of screens.
D2 PAM-1 = positive allosteric modulators of human D2 dopamine receptor; DiscoveRx D2 beta-arrestin cells, luminescence, 90 min; 100% = 57 uM dopamine signal; P14416; potentiation, % (test concentration not listed); 360,000 compounds, 0.23% hits; in the data active means potentiation above about 50%; inconclusive means mostly about 30% to 49%
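PathHunter beta-arrestin assay in DiscoveRx D2 cells. Compounds were added with an EC20 of dopamine (50 nM final) for 90 min at 37 deg C. Luminescence was read 1 h after detection reagent, with 57 uM dopamine as the EC100 control.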
D2 PAM-2 = positive allosteric modulators of human D2 dopamine receptor | P14416 | HEK293 T-REx D2, calcium flux, EC20 dopamine potentiation | potentiation, % at 10 µM | 340,000 compounds, 0.34% hits | AID 485347;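 active means potentiation over 3 SD above the plate norm, cut at about 30% in these data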; further: 0% is about no effect
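Calcium flux readout, no-wash dye, 1 read/s. Inducible HEK293 Trex D2 line, overnight 30 C. Compound alone 180 s (agonist flags), then EC20 dopamine, another 180 s to score potentiation.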
D2 ag-1 = activates the human D2 dopamine receptor; P14416; DiscoveRx PathHunter D2 beta-arrestin, luminescence, 90 min; 100% = 57 uM dopamine signal; activation, % (test concentration not listed); 360,000 compounds, 0.084% hits; in the data active means activation above about 40%; inconclusive means between about 15% and that limit
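Agonist mode: compounds alone added to overnight-plated D2 PathHunter cells for 90 min at 37 C, with 57 uM final dopamine (EC100) defining full response. Beta-arrestin recruitment detected by chemiluminescent reagent, read after 1 h at ambient temperature.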
D2 ag-2 = activates the human D2 dopamine receptor. P14416. HEK293 T-REx D2 cells, calcium flux agonist mode. activation, % at 2 µM. 340,000 compounds, 0.53% hits. AID 485358;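 active means activation over 3 SD above normal in the single-dose calcium agonist read, cut at about 30% in these data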; further: 0% is about no effect
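Tetracycline-induced HEK293 Trex cells with D2 receptor force-coupled to calcium signaling, plated overnight at 30 C and loaded with no-wash calcium dye. Calcium flux read kinetically for 180 s after compound addition; responses flag agonists.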
D2 antagonist = antagonizes the human D2 dopamine receptor; HEK293 TREx D2 cells, calcium flux, dopamine EC80; inhibition, % at 10 µM; 340,000 compounds, 2% hits; AID 485344; in the data active means inhibition above about 30%; inactive means below that, where a call was filed; further: 0% is about no effect
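Tetracycline-induced HEK293 T-REx cells expressing D2 force-coupled to calcium signalling were dye-loaded, exposed to compound for 180 s, then challenged with an EC80 of dopamine; calcium flux was followed kinetically for a further 180 s.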
D3 arrestin ag = activates human D3 dopamine receptor beta-arrestin recruitment; shares compounds with D2 ag-2; DiscoveRx D3 beta-arrestin cells, luminescence, 90 min; Potency, µM (series often up to 76.9 µM), inactives show at the highest dose activation, hits mostly activators; 2,300 compounds, 4% hits; AID 720506;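 further: potency means the concentration at half of the fitted maximal effect; 100% = dopamine control response; nearly all actives have a fitted effect of over 70% in size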
Target sequence (P35462 whole entry, looked up): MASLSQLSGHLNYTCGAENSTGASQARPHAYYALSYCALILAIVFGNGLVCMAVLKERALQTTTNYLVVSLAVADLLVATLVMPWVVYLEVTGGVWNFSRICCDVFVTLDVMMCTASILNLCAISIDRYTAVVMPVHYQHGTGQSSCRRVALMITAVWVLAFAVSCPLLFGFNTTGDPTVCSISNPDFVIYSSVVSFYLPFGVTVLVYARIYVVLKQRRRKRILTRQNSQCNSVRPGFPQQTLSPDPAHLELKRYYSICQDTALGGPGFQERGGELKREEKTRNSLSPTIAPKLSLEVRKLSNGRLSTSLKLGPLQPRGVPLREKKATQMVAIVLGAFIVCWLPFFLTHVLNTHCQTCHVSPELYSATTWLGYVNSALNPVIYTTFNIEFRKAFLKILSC
D2 ag-3 = D2 receptor agonism, beta-arrestin counterscreen; Potency, µM (titrated, usually from 76.9 µM), without a hit: at the highest dose activation, hits mostly activators; shares compounds with D2 ag-2; DiscoveRx PathHunter D2 beta-arrestin, luminescence, 90 min; response scale: percent relative to full dopamine signal; 2,300 compounds, 5.9% hits; further: potency means the concentration at half of the fitted maximal effect; % of control where 0% means no effect; nearly all actives have a fitted effect of over 70% in size
Active calls of the source: *; ? = inconclusive; · = not tested or not shown; ! = not confirmed by another sample. Unless noted, the call rests on the fitted dose curve; in most records, active means well fitted activation curve with a large enough effect; inconclusive means small, poorly fitted or top-dose-only effect; inactive means flat fitted curve, though single readings scatter.

SMILES	D2 PAM-1	D2 PAM-2	D2 ag-1	D2 ag-2	D2 antagonist	D3 arrestin ag	D2 ag-3
COc1cc(C#Cc2c(-c3ccccc3OC)oc3ccccc23)cc(OC)c1	-2	4	-8	3	0	-2%	2%
CC(C(=O)Nc1ccc([N+](=O)[O-])cc1)N1CCN(C/C=C/c2ccccc2)CC1 (configuration not stated)	-30	-30	3	67*	53*	?	?
COc1ccc(/C=N/NC(=O)c2nnn(-c3nonc3N)c2-c2cccc(OC)c2)cc1	2	22	2	5	34*	8%	-1%
Cc1ccc(S(=O)(=O)N2CCC3(CC2)OCCN3S(=O)(=O)c2cccs2)cc1	-2	·	-1	·	·	·	·
COc1ccc(NC(=O)COC(=O)CNC(=O)c2cccs2)cc1Cl	0	0	5	-2	8	0%	2%
c1cnc(N2CCN(Cc3ccc4c(c3)OCO4)CC2)nc1	62*!	-26	41*!	80*	89*	?	0.05µM*
CC(C)OC(=O)CN1C(=O)S/C(=C/c2ccc(N3CCCCC3)o2)C1=O	15	4	2	17	2	11%	-1%
CC(=O)N1CCN(c2ccccc2NC(=O)c2cccs2)CC1	-25	5	1	0	1	·	·
CCOC(=O)c1ccccc1NC(=O)COc1ccccc1-c1nnc(-c2ccccc2)o1	·	13	·	-1	·	·	·
CC(NC(=O)c1ccc2c(c1)OCO2)C(c1cccs1)N1CCOCC1 (configuration not stated)	-9	12	0	1	0	·	·
COc1ccc(CSc2nc(C)[nH]c2[N+](=O)[O-])cc1[N+](=O)[O-]	-3	-7	-1	-1	-9	·	·
COc1ccc(NC(=O)c2ccccc2N(Cc2ccccc2)S(C)(=O)=O)cc1	-11	-8	-4	3	0	·	·
O=C(Nc1ccc(Cl)cc1)c1nc[nH]c1C(=O)N1CCc2ccccc2C1	-14	-21	0	2	51*	-3%	-4%
CCOc1ccc(CCNC(=O)c2sc3ncccc3c2-n2cccc2)cc1OCC	·	0	·	0	·	·	·
COc1ccc(C(=O)CCN2CCN(c3ccccc3OC)CC2)cc1	-15	-3	-3	-1	-7	·	·
COc1ccc(C(=O)NNC(=O)Cc2ccc([N+](=O)[O-])cc2)cc1	-11	-21	0	42*	-13	1%	-2%
Cc1ccccc1Cn1c(SCc2ccc(C(=O)NC(C)c3ccccc3)cc2)nc2ccncc21 (configuration not stated)	·	14	·	·	·	·	·
CCOC(=O)C1CCN(Cc2cccc(OCc3ccccc3)c2)CC1	22	-21	48*	74*	86*	14%	?
CC(=O)N1c2ccc(S(=O)(=O)NCC3CCC(C(=O)Nc4cc(C)ccc4C)CC3)cc2CC1C (configuration not stated)	·	4	·	0	·	·	·
O=C(Nc1ccccc1N1CCCC1)c1cc2ccccc2o1	-28	·	-5	0	-6	·	·
COc1ccc(C2(c3ccc(OC)cc3)NC(=O)N(CC(=O)NC(C)C)C2=O)cc1	-5	2	-2	1	-14	·	·
CS(=O)(=O)N1CCC(C(=O)Nc2cc(C(F)(F)F)ccc2Cl)CC1	-14	-12	-2	0	-7	·	·
C/C(Cn1cnc([N+](=O)[O-])n1)=N\NC(=O)c1ccccc1	2	-9	-1	-1	-7	·	·
CCOc1ccc(-c2cc(CCCC(=O)NCCc3ccc(SC)cc3)no2)cc1	·	15	·	0	·	·	·
Cc1cc(C)c(NC(N)=S)c(C)c1	-4	-1	-5	0	6	0%	-4%
SMILES	D2 PAM-1	D2 PAM-2	D2 ag-1	D2 ag-2	D2 antagonist	D3 arrestin ag	D2 ag-3
CN(C)CC(C)(C)CNC(=O)C1CCN(CCCc2ccccc2)CC1	0	2	?	48*	31*	9%	17%
Cc1ccc(S(=O)(=O)N2CCOCC2)cc1C(=O)N1CCOCC1	-3	18	-2	·	·	·	·
Cc1ccc(NC(=O)CN2CCN(c3ccccn3)CC2)cc1S(=O)(=O)N(C)C	8	-24	58*	69*	77*	1.4µM*	14µM*
CCn1c(=O)cc(SCC(=O)NCCc2ccc(OC)cc2OC)c2ccccc21	·	1	·	·	·	·	·
C=C(C)C(=O)Nc1cccc(C2=NOC3(C2)C[C@@H](C(N)=O)N(C(=O)c2ccc(OC)cc2)C3)c1 (some centres not stated)	-6	-6	-2	0	8	·	·
O=C(CSc1ccc(-c2ccccn2)nn1)Nc1cccc(F)c1	-4	-20	2	71*	-11	10%	9%
CSc1ccc(NC(=O)NCCCN2CCN(c3ccccc3F)CC2)cc1	3	-20	?	69*	100*	?	?
O=C(CCC(=O)N1CCOCC1)NCCc1ccccc1	-13	-9	12	2	22	-4%	26%
COc1cc(C(C)=O)ccc1OCC(O)CN1CCN(c2ccccc2)CC1 (configuration not stated)	9	-27	46*	85*	85*	?	?
O=c1oc2ccccc2cc1-c1nc2c(s1)CCc1ccccc1-2	?	-10	11	-1	9	·	·
COc1ccc(Cc2c(C)nn(-c3nc(C)c(C(=O)Nc4cccc(C(C)=O)c4)s3)c2C)cc1	·	-9	·	-2	·	·	·
CC(=O)N1CCc2cc(Br)cc(S(=O)(=O)N3CCC(C(=O)Nc4ccc(C(C)C)cc4)CC3)c21	·	16	·	-2	·	·	·
CCCC(C)NC(=O)c1cc(S(=O)(=O)N2CCCCCC2)ccc1OC (configuration not stated)	0	4	-2	1	-12	-5%	0%
COc1cccc(C(=O)NC2CCN(CC(=O)NCc3ccccc3F)CC2)c1	-2	-2	-2	-1	11	·	·
NC(=O)COC(=O)c1c2c(nc3ccccc13)CCCCC2	-3	·	-6	·	·	·	·
O=c1c2oc3ccccc3c2n(Cc2ccc(Cl)cc2)c(=O)n1Cc1ccccc1	·	0	·	5	·	·	·
CCCCCCc1cc2cc(C(=O)OCC)c(=O)oc2cc1O	-6	3	-4	5	-2	·	·
Cc1cc(C(=O)O[C@H]2[C@H](C)NS(=O)(=O)[C@H]3C[C@@H]4C=C[C@]23O4)cc([N+](=O)[O-])c1	-11	1	-3	0	-11	·	·
COc1ccc(-c2cc(C(=O)N3CCCC(C(F)(F)F)C3)c3ccccc3n2)cc1 (configuration not stated)	1	9	2	0	7	-7%	-2%
